Screening data (PubChem)
SRC1 inh – SRC1 coactivator transcriptional activity inhibitors, primary screen, cell-based, luminescence; Nuclear receptor coactivator 1 (Homo sapiens), Q15788; HEK293 GAL4-SRC1 luciferase reporter; inhibition, % at 3.6 µM; actives 0.12% (n = 360,000);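 active means inhibition above the campaign mean plus 3 SD, with each screening campaign given its own cutoff, cut at about 60% in these data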;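 further: 0% = DMSO treated cells and 100% = gossypol at 36 µM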
NR2F2 inh – NR2F2 transcriptional activity inhibitors, primary screen, cell-based, luciferase reporter, HEK293T, luminescence | COUP transcription factor 2 (Homo sapiens), P24468 | HEK293T NGFI-A luciferase reporter | inhibition, % at 8.6 µM | actives 0.7% (n = 370,000) | AID 686940, 2013;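 active means inhibition above a per-plate cutoff, mean inhibition of test wells between control levels plus 3 SD, cut at about 38% in these data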;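 further: cells cotransfected with COUP-TFII expression vector driving the NGFI-A reporter; 0% = median of COUP-TF2 test wells and 100% = reporter-only cells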
Target sequence (P24468 whole entry, looked up): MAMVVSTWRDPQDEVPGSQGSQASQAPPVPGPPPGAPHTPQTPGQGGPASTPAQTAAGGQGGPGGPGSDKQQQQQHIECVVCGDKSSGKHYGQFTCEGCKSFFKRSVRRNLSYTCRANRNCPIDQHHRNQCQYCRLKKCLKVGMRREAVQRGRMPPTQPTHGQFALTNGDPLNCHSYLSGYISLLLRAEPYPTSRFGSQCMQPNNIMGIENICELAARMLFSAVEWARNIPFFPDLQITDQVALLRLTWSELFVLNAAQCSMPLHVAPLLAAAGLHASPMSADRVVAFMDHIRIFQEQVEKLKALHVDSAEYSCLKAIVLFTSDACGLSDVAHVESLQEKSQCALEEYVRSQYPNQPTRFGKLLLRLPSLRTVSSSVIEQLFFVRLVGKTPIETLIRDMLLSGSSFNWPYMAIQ
Gli-Sufu antag – Gli-Sufu pathway antagonists, primary screen, luciferase luminescence, Sufu-KO-LIGHT cells, uHTS | Sufu-KO-LIGHT fibroblasts, Gli luciferase reporter luminescence | inhibition, % at 5 µM | actives 0.74% (n = 340,000) | AID 588413, 2011;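 active means inhibition above about 55%, limit read from the data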;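 further: 0% = DMSO-treated cells and 100% = wells with medium but no cells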
SRC3 inh – SRC3 coactivator transcriptional activity inhibitors, primary screen, cell-based, luminescence. Nuclear receptor coactivator 3 (Homo sapiens), Q9Y6Q9. HEK293 GAL4-SRC3 luciferase reporter. inhibition, % at 3.6 µM. actives 0.17% (n = 360,000);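 active means inhibition above a per-campaign cutoff, the mean of all compounds plus 3 SD, cut at about 60% in these data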;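 further: 0% = DMSO-treated cells and 100% = gossypol-treated cells at 36 µM; higher means less SRC3-driven luciferase light from the GAL4 reporter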
LRH-1 inv ag – LRH-1 (NR5A2) inverse agonists, primary screen, cell-based, luminescence, HEK293T, StAR-luciferase reporter; actives 0.13% (n = 360,000); Nuclear receptor subfamily 5 group A member 2 (Homo sapiens), O00482; inhibition, % at 3.6 µM; LRH-1 transfected, 24 h;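 active means inhibition above the mean inhibition of all tested compounds plus 3 SD, cut at about 73% in these data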;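 further: 0% = DMSO wells and 100% = reporter-only cells lacking LRH-1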
SRC2 inh – inhibition of GAL4-SRC2 driven luciferase reporter, primary screen, SRC2 inhibitor project, cell-based, luminescence; actives 0.17% (n = 370,000); AID 651957, 2012; inhibition, % at 9 µM; HEK293 GAL4-SRC2 luciferase reporter;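 active means inhibition above the mean inhibition of all tested compounds plus 3 SD, set per campaign, cut at about 52% in these data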;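 further: 0% = DMSO treated cells and 100% = cells given Gossypol at 36 µM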
Gli-Sufu confirm – Gli-SUFU pathway antagonists, confirmation, single concentration, luciferase luminescence, Sufu-KO-LIGHT cells | shares compounds with Gli-Sufu antag | Gli luciferase reporter | inhibition, % at 5 µM | actives 40% (n = 2,500) | AID 602428, 2012;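 active means mean inhibition at 5 µM reaching about 45%, limit read from the data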;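 further: plate controls were DMSO-treated cells for no effect and wells lacking cells for full effect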
SufuKO cytotox – cytotoxicity in Sufu-KO-LIGHT cells, confirmation, cytotoxicity control for Gli-SUFU antagonist project, cell-based, ATP luminescence, single concentration; shares compounds with Gli-Sufu antag; cytotoxicity, % at 5 µM; actives 32% (n = 2,500); AID 651994, 2013;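 active means mean cytotoxicity at 5 µM above about 25%, limit read from the data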;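 further: cells exposed to compound overnight for roughly 16 to 18 hours; plate controls were DMSO wells with cells for no effect and medium without cells for full effect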
Wnt3a counter – Wnt3a reporter signal inhibition, confirmation, counter-screen for Gli-SUFU antagonist project, Wnt-LIGHT cells, luminescence, single concentration; shares compounds with Gli-Sufu antag; Wnt3a-driven luciferase reporter; inhibition, % at 6.25 µM; actives 20% (n = 2,500); AID 651995, 2013;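 active means mean inhibition above about 25%, limit read from the data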
Starred values were filed as active, the others as inactive; x = not tested or not shown. Hits are enriched below; roughly 1.3% of the tested compounds scored in any of these assays.

SMILES | SRC1 inh | NR2F2 inh | Gli-Sufu antag | SRC3 inh | LRH-1 inv ag | SRC2 inh | Gli-Sufu confirm | SufuKO cytotox | Wnt3a counter
CCC(NC(=O)NCc1ccc2c(c1)OCO2)(C(F)(F)F)C(F)(F)F | 13.1 | -0.5 | -8.3 | 20.3 | 8.4 | 9.2 | x | x | x
COc1ccc(C(=O)c2cc([N+](=O)[O-])ccc2N2CCOCC2)cc1 | 23.8 | -54.5 | 53.1 | 11.3 | 37.9 | 18.6 | 58.2* | 62.2* | -15.0
CCOC(=O)[C@@]12CCCC=C1N(CCc1ccc(Cl)cc1)C(=O)[C@H]2CC(=O)NCc1ccc(OC)c(OC)c1 | x | -0.7 | x | x | x | -17.9 | x | x | x
Cc1ccc(Nc2nc(N3CCOCC3)nc(N3CCOCC3)n2)cc1C | -28.7 | 8.7 | 56.5* | -35.5 | -6.0 | 2.8 | 50.2* | 41.3* | -51.3
C=CCN1C(=O)[C@@H](CC(=O)NCCc2ccccc2OC)[C@]2(C(=O)OCC)CCCCC/C=C/12 | x | -8.0 | x | x | x | 18.6 | x | x | x
COC1=C[C@H](C(=O)NCCNC(C)=O)[C@@]2(C)Cc3ccccc3[C@H]2CC1=O | x | -0.9 | x | x | x | -2.5 | x | x | x
O=S(=O)(c1cc(Br)ccc1Br)N1CCCCCC1 | -4.5 | -1.5 | 56.4* | -10.7 | -1.2 | -12.9 | 14.3 | 11.9 | 9.0
CCN(CC)CCCNC(=O)CSc1nnc(-c2ccncc2)n1-c1ccc(OC)cc1 | x | -6.9 | x | x | x | 25.5 | x | x | x
O=C1NC(=O)C2(CCc3ccccc32)N1 (centres undefined) | -2.8 | 2.3 | 2.6 | 13.8 | 1.6 | 14.7 | x | x | x
CC(=O)N1C[C@@H](CO)[C@@H](N(C)C(=O)Nc2cccc3ccccc23)C[C@H]1c1ccccc1 | x | -4.7 | x | x | x | -6.0 | x | x | x
Nc1nc2ccccc2n1/N=C/c1cccnc1 | -6.3 | 1.1 | 15.8 | 10.0 | 0.7 | 9.9 | x | x | x
CCOc1ccccc1N1CCN(Cc2cccc(OC)c2O)CC1 | 7.6 | 6.5 | 0.7 | 8.6 | 21.0 | -0.6 | x | x | x
CCCCc1ccc(N=N/C(C(=O)Nc2cc(OC)c(NC(C)=O)cc2OC)=C(/C)O)cc1 | 0.1 | 8.7 | 64.0* | -10.5 | -9.9 | 0.2 | 16.1 | 4.0 | -40.5
CC(C)N1CCN(CCCc2ccccc2)CC1CCO (centres undefined) | 6.0 | -2.9 | -1.3 | -16.5 | 14.7 | 11.1 | x | x | x
Cc1ccsc1CNc1ncnc2ccc(-c3c(C)noc3C)cc12 | -13.0 | -80.4 | 53.2 | 27.8 | 43.0 | -21.2 | 61.8* | 25.4* | -3.3
O=C1/C(=C/c2ccccc2O)SC(=S)N1Cc1cccnc1 | 14.6 | 3.7 | 72.2* | 2.5 | 2.6 | -19.5 | 31.5 | 8.9 | -102.4
CCc1nnc(NC(=O)C(C)C)s1 | 6.5 | -1.7 | 92.6* | 5.5 | 10.1 | 13.7 | 10.6 | -13.6 | 4.8
COc1ccccc1NC(=O)OC1CC2CC1[C@H]1CCCCN1[C@H]2C (some centres undefined) | x | -5.4 | x | x | x | -10.5 | x | x | x
O=C(CCc1ccccc1)N[C@H]1[C@H](OC(=O)c2ccco2)CCC[C@@]12C(=O)N(Cc1ccccc1)c1ccccc12 | x | 9.9 | x | x | x | 10.7 | x | x | x
CCOc1ccc(S(=O)(=O)NCc2ccccn2)cc1 | -4.7 | 3.8 | -2.8 | -4.3 | 1.4 | 19.9 | x | x | x
CCCCN(C)S(=O)(=O)c1ccc2[nH]c(=O)oc2c1 | x | 9.5 | x | x | x | -24.6 | x | x | x
Cc1ccc(-c2cc(C(=O)N=Nc3c(O)[nH]c4ccccc34)[nH]n2)cc1C | x | 21.2 | x | x | x | -23.5 | x | x | x
